An excerpt weighted towards active compounds, which were near 1.6% of everything screened.
GASC-1 inh: inhibitors of GASC-1 histone demethylase, primary screen, biochemical, fluorescence, DELFIA europium. inhibition, % at 2.35 µM. GST-JMJD2C(1-420) H3K9me3 demethylation. 330,000 compounds, 0.069% hits. Lysine-specific demethylase 4C (Homo sapiens), Q9H3R0;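 active = more than half of a compound's replicate wells show inhibition beyond 50%, single wells judged on their own value; inconclusive = some, but no more than half, of replicates pass 50% inhibition; inactive = no replicate passes 50% inhibition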;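 also: signal counts dimethyl H3K9 product captured on neutravidin plate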
Pemphigus Ab inh: inhibitors of pemphigus antibody binding to DSG3, primary screen, biochemical, bead-based, flow cytometry, scFv-GFP. DSG3-coupled beads, scFv-anti-DSG3-GFP binding; hits give low values. 310,000 compounds, 0.48% hits. Desmoglein-3 (Homo sapiens), P32926. binding (percent of control), % at 10 µM;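 active = binding more than 3 SD below its plate's average and above zero; inconclusive = below that plate limit but binding exactly zero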;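 also: hits lower antibody fragment binding to DSG3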
GRK2 aptamer HTS: compounds blocking aptamer binding on GRK2 – biochemical, human GRK2, bead flow cytometry, HTS, primary screen; Beta-adrenergic receptor kinase 1 (Homo sapiens), P25098; FAM-aptamer displacement from GRK2; inhibition of aptamer binding, % at 10 µM; 330,000 compounds, 0.59% hits;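 active = inhibition of aptamer binding above 40%, roughly 3 SD of noise, on plates passing a quality check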;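 also: median bead fluorescence of bound FAM aptamer so fluorescent compounds give negative values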
VLA-4 inh: inhibition in human VLA-4 binding assay, primary screen, VLA-4 allosteric modulator project, MLPCN library, flow cytometry, VLA-4 expressing cells. 330,000 compounds, 0.2% hits. ligand binding flow cytometry. Integrin alpha-4 (Homo sapiens), P13612. AID 2557, 2010. inhibition, % (about 7 µM as worked out from the volumes in the protocol); in the data active = inhibition above about 50%
PREPL inhibitor: PREPL enzyme inhibitors, primary screen, biochemical, fluorescence polarization. Prolyl endopeptidase-like (Homo sapiens), Q4J6C6. recombinant PREPL, fluorescence polarization activity-based probe. 320,000 compounds, 0.68% hits. inhibition, % at 5.96 µM; in the data active = inhibition above about 43%
Target sequence (Q4J6C6 whole entry, looked up): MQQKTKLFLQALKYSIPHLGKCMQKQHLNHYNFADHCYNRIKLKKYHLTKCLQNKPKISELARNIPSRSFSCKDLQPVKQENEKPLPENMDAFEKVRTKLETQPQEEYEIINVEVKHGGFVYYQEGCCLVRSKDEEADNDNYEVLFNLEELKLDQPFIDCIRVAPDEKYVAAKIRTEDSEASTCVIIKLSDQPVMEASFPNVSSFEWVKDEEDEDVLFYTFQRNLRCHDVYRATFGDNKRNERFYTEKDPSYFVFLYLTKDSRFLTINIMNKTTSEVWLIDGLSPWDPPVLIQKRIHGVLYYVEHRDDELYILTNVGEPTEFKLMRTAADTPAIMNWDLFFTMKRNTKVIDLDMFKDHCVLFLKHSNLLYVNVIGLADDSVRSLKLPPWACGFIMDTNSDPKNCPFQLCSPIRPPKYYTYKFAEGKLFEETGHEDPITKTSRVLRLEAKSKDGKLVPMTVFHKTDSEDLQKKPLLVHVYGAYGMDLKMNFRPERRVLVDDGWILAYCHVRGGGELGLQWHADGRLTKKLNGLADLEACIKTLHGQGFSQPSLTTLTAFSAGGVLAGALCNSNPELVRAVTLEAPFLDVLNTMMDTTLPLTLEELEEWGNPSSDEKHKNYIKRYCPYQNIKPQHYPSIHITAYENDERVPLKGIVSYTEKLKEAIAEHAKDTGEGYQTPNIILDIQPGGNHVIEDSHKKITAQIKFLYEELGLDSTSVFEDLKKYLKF
GRK2 CP1: GRK2 aptamer-displacing inhibitors, retest, confirmation, biochemical, cherry pick 1, bead flow cytometry; bead-bound GRK2, FAM-aptamer displacement; 2,000 compounds, 4% hits; shares compounds with GRK2 aptamer HTS; AID 504451, 2011; aptamer displacement, % at 10 µM;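 active = aptamer displacement above 40%, near three times the noise of non-fluorescent compounds, on plates passing quality checks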;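 also: negative values mostly reflect intrinsic compound fluorescence rather than true enhancement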
Aptamer quench SP: aptamer fluorescence quenching in GRK2 counter-screen. shares compounds with GRK2 aptamer HTS. Carboxyfluorescein RNA aptamer on beads, flow cytometry quenching; hits give low values. fluorescence response (% of DMSO), % at 10 µM. 2,000 tested, under 10 active;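 active = compounds that quench the bead-bound fluorescent RNA probe, cutting fluorescence to under half of the solvent control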;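 also: counterscreen run without GRK2 so only probe quenching by compound is measured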
GRK2 CP2: GRK2 aptamer-displacing inhibitors, hit retest, confirmation, biochemical, cherry pick 2, bead flow cytometry; shares compounds with GRK2 aptamer HTS; bead-bound GRK2, FAM-aptamer displacement; inhibition of aptamer binding, % at 10 µM; 360 tested, under 10 active; AID 504782, 2011;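 active = inhibition of aptamer binding above 40%, about triple the noise seen with nonglowing compounds, on plates passing quality control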;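 also: negative values mostly come from compounds that fluoresce themselves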
FAM quench SP: aptamer fluorescence quenching in GRK2 counter-screen | shares compounds with GRK2 aptamer HTS | carboxyfluorescein RNA aptamer beads, flow cytometry quenching; hits give low values | fluorescence response vs DMSO, % at 10 µM | 360 tested, under 10 active;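 active = response vs DMSO under 50%, meaning signal dropped by over half, treated as fluorescence quencher; inconclusive = no clear call, values can overlap the other calls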;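 also: labelled aptamer on streptavidin beads without GRK2 as a quench counter-screen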
Large screens that a line does not name were inactive (follow-up assays come after a bar, where shown).

Cc1cc(=O)[nH]c(SCc2cccc3ccccc23)n1	none | GRK2 CP1 inactive | Aptamer quench SP inactive
CC1CCN(C2=C(NS(=O)(=O)c3ccc(Cl)cc3)C(=O)c3ccccc3C2=O)CC1	none
CCc1c(C(=O)NC2CCCC2)csc1C	GRK2 aptamer HTS 97 | GRK2 CP1 inactive | Aptamer quench SP inactive
CCN(C(=O)COC(=O)/C=C/c1ccc(F)cc1)C1CCCCC1	none
O=C(O)CC1NC(=S)N(c2ccccc2)C1=O (stereo not drawn)	GRK2 aptamer HTS 70 | GRK2 CP1 inactive | Aptamer quench SP inactive
CC1CC(=O)Nc2ccccc2N1C(=O)Cn1cnc2ccc(Br)cc2c1=O (stereo not drawn)	none (no result: GASC-1 inh, GRK2 aptamer HTS, VLA-4 inh, PREPL inhibitor)
Cc1c(NS(=O)(=O)c2cccc(C(=O)NC(C)c3ccccc3)c2)c(=O)n(-c2ccccc2)n1C (stereo not drawn)	none (no result: GASC-1 inh, GRK2 aptamer HTS, VLA-4 inh, PREPL inhibitor) | GRK2 CP1 inactive | Aptamer quench SP inactive
CCc1ccc(NC(=O)N(C2CCC(C)CC2)C2CCN(C(C)=O)CC2)cc1 (stereo not drawn)	GRK2 aptamer HTS 57 | GRK2 CP1 inactive | Aptamer quench SP inactive
COc1ccc(NC(=O)COc2ccc3c(C)cc(=O)oc3c2)cc1S(=O)(=O)N1CCCCC1	none
CCOc1ccc(NC(=S)NC(=O)c2ccco2)cc1	GRK2 aptamer HTS 74 | GRK2 CP1 inactive | Aptamer quench SP inactive
O=[N+]([O-])c1ccc(-c2c(-c3ccccc3)ncc3ccc(F)cc23)cc1	GRK2 aptamer HTS 100 | GRK2 CP1 inactive | Aptamer quench SP inactive
CCCN1CCN(CC(=O)Nc2nncs2)CC1	none
CCOC(=O)CC(NC(=O)c1cc2cc(Br)ccc2oc1=O)c1cccc([N+](=O)[O-])c1 (stereo not drawn)	GRK2 aptamer HTS 78 | GRK2 CP2 inactive | FAM quench SP inactive
CC12CCC(=O)N1c1c(sc3nc(N4CCOCC4)c4c(c13)CCCC4)C(=O)N2 (stereo not drawn)	GRK2 aptamer HTS 45 | GRK2 CP1 inactive | Aptamer quench SP inactive
COc1ccc(-c2nc(CN3CCCC(C(=O)NC4CCCC4)C3)c(C)o2)cc1 (stereo not drawn)	none
CN(NS(=O)(=O)c1ccccc1)C(=O)c1ccccc1	none (no result: GASC-1 inh, GRK2 aptamer HTS, VLA-4 inh, PREPL inhibitor)
COC(=O)c1nccc2c1[nH]c1ccccc12	none (no result: GASC-1 inh, Pemphigus Ab inh)
CCOC(=O)C1CCN(CC(=O)Nc2c(C(=O)OC)[nH]c3cccc(C)c23)CC1	GRK2 aptamer HTS 54.0 | GRK2 CP1 inactive | Aptamer quench SP inactive
COCCCn1c(SCC(=O)N(C)C)nnc1-c1ccccc1	GRK2 aptamer HTS 99 | GRK2 CP1 inactive | Aptamer quench SP inactive
COc1ccc(NC(=O)c2ccco2)cc1NC(=O)c1ccco1	none (no result: Pemphigus Ab inh)
CCOc1ccccc1NC(=O)c1cc(S(=O)(=O)N2CCOCC2)ccc1C	none
COc1ccc(CCNC(=O)NC23CC4CC(CC(C4)C2)C3)cc1OC	Pemphigus Ab inh inconclusive
Cc1ccc(C)c(N(CC(=O)N2CCCCCC2)S(C)(=O)=O)c1	none
COc1cc(C(=O)NCc2nnc(SCC(=O)Nc3cc(C)on3)o2)cc(OC)c1OC	GRK2 aptamer HTS 74 (no result: Pemphigus Ab inh) | GRK2 CP1 inactive | Aptamer quench SP inactive
Cc1c(C)n(Cc2ccc(F)cc2)c2ccc(C(=O)NCCCN3CCOCC3)cc12	none
O=[N+]([O-])c1ccc(Cl)c(-c2ccc(/C=N/n3cnnc3)o2)c1	none
COc1ccc(NC(=O)c2cc(-c3ccccc3)on2)cc1OC	none
O=S(=O)(NC1=NCCCCC1)c1ccccc1Cl	none
N#CCCN(Cc1cccnc1)C(=S)NC(=O)C1CC1	none (no result: Pemphigus Ab inh)
CC(=O)N/C(=C\c1ccccc1)C(=O)OCC(=O)N(CC(C)C)c1c(N)n(Cc2ccccc2)c(=O)[nH]c1=O	none
COc1ccc(CCNC(=O)CS(=O)(=O)Cc2nc(-c3ccccc3Cl)oc2C)cc1OC	GRK2 aptamer HTS 66 | GRK2 CP1 inactive | Aptamer quench SP inactive | GRK2 CP2 inactive | FAM quench SP inactive
CN(C)c1ccc(NC(=O)Cn2ncn3c(cc4ccccc43)c2=O)cc1	none
CN(C(=O)CN1C(=O)c2ccc([N+](=O)[O-])cc2C1=O)C1CCCCC1	none
Nc1nnnn1/N=C/c1ccccc1OCc1ccc(Cl)cc1	GRK2 aptamer HTS 74 (no result: Pemphigus Ab inh) | GRK2 CP1 inactive | Aptamer quench SP inactive
CN(c1ccc(OCC(=O)N2CCOCC2)cc1)S(=O)(=O)c1ccc(Cl)cc1	none
Cc1nc2c(nnn2Cc2ccccc2)c(=O)[nH]1	none
COc1ccccc1N1CCN(/N=C(\C)c2ccccc2O)CC1	GRK2 aptamer HTS 55 | GRK2 CP1 inactive | Aptamer quench SP inactive
CC(C)(C)NC(=O)C12CCC(C)(c3nc4ccccc4nc31)C2(C)C (stereo not drawn)	none
Cc1c(N2C(=O)c3ccc4c5c(ccc(c35)C2=O)CC4)c(=O)n(-c2ccccc2)n1C	GRK2 aptamer HTS 46 | GRK2 CP1 inactive | Aptamer quench SP inactive
O=C(Cn1cnc2c(nnn2Cc2ccccc2)c1=O)c1ccccc1	none
CCOC(=O)N1CCc2c(sc3c2c(=O)n(Cc2ccccc2)c(=O)n3Cc2cccc(C)c2)C1	none
C/C(=N\OCc1ccc(C#N)cc1)c1ccc(S(=O)(=O)N(C)C)cc1	GRK2 aptamer HTS 47 | GRK2 CP1 inactive | Aptamer quench SP inactive
Cc1nc2c(N)nn(C)c2nc1C	none (no result: GASC-1 inh, GRK2 aptamer HTS, VLA-4 inh, PREPL inhibitor)
CCNc1nc(OC)nc(N2CCC(Cc3ccccc3)CC2)n1	GRK2 aptamer HTS 100 | GRK2 CP2 inactive | FAM quench SP inactive
O=CN(CCNc1ccccc1)c1ccccc1	none (no result: GASC-1 inh, GRK2 aptamer HTS, VLA-4 inh, PREPL inhibitor)
CCc1ccc(NC(=O)N(CCCOC(C)C)C2CCN(C(C)=O)CC2)cc1	none

Bioassay records as filed in PubChem BioAssay.
